Experiment [1] can be described thus: AP1 Signaling Pathway (AID 357; active = well fitted curve in either direction with a large enough effect, not every such curve was filed as active;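 note: ME-180 reporter cells stimulated with EGF at its EC50 level; % is set by controls: 0 for no effect and ±100 for the full control effect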). The following applies: ME-180 AP-1-bla reporter, EGF-induced, beta-lactamase ratio, 5 h; at 17.2 µM (top of the series) unless noted. In a few lines: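 Modulation of EGF-driven AP-1 transcription was assessed with a beta-lactamase reporter in ME-180 cells. Compound and EC50 EGF were co-incubated 5 hours at 37 °C before 2.5-hour CCF4 loading at room temperature and dual-emission reading.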

The target in experiment [2] is Cytochrome P450 1A2 (Homo sapiens) (UniProt P05177). Nature of the experiment: p450-cyp1a2 (AID 410; calls by dose curve; note: potency is the fitted concentration of half-maximal effect;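 for activity change, negative = inhibition: -100% = full effect of reference inhibitor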). In a few lines: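 20nM CYP1A2, 100uM Luciferin-ME (=Km), 100mM KPO4; cpd 10 min RT; +NADPH regen, 60 min RT; stop/detect 20 min; luminescence. Normalized to furafylline 57 uM = full inhibition.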
Experiment [3] is described as follows: Stat Signaling Pathway (AID 446; active = well fitted curve in either direction with a large enough effect, not every such curve was filed as active;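 note: ME-180 cervical cancer cells given 40 pM IL-6 alongside compound; SIE-controlled beta-lactamase reporter measured as 460/530 nm FRET emission ratio; % is set by controls: 0 for no effect and ±100 for the full control effect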). The following applies: ME-180 (cervical carcinoma) SIE beta-lactamase reporter, IL-6 stimulated, 5 h; at 17.2 µM (top of the series) unless noted. Put shortly: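 FRET read-out (405 nm excitation, 460/530 nm emission) of a beta-lactamase reporter under a STAT-inducible element in ME-180 cervical carcinoma cells. Cells with compound receive 40 pM IL-6 for 5 h. Values are normalised to AC90 stimulation and AC90 JAK-inhibitor controls.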

The target of experiment [4] is Glucocorticoid receptor (Homo sapiens) (UniProt P04150). Nature of the experiment: GR-GFP Redistribution (AID 450;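 active = compounds whose dose series gives a full or clear partial fitted curve of increased nuclear translocation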; note: potency is the fitted concentration of half-maximal effect).
The target in experiment [5] is Guanine nucleotide-binding protein G(i) subunit alpha-1 (Homo sapiens) (UniProt P63096). Description: qHTS Assay for Inhibitors of RGS12 GoLoco Motif Activity (Green Fluorophore) (AID 879).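 Note: 0% = labeled peptide with Gαi1 and full inhibition = labeled peptide alone without protein; negative values mean loss of peptide binding seen as reduced polarization.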 Put shortly:
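A drop in FITC polarization marked displacement of the FITC-tagged RGS12 GoLoco peptide (10 nM) from Gαi1 (50 nM). Compounds were incubated 10 min at room temperature in Tris pH 7.5 buffer containing 150 mM NaCl, 0.1 mM GDP and 0.05% NP40; unlabeled peptide titration served as control.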
(In general: Quantitative high-throughput screening tests each substance at several concentrations.)

The target in experiment [6] is Cytochrome P450 3A4 (Homo sapiens) (UniProt P08684). Description: qHTS Assay for Inhibitors and Substrates of Cytochrome P450 3A4 (AID 884). Note: % is set by controls: 0 for no effect and ±100 for the full control effect; nearly all actives have a fitted effect of over 50% in size. In a few lines:
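Luminescent readout of luciferin produced by CYP3A4 (20 nM) dealkylation of Luciferin-PPXE, 25 uM (its KM). NADPH-driven reaction ran 60 min at RT after 10 min compound preincubation; data scaled to 57 uM ketoconazole as 100% inhibition.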

For experiment [7] the target is unchanged. Description: qHTS Assay for Activators of Cytochrome P450 3A4 (AID 885). Note: nearly all actives have a fitted effect of over 65% in size. Note: potency is the fitted concentration of half-maximal effect. Put shortly: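 Luminescent readout of luciferin formed from 25 uM Luciferin-PPXE (KM level) by 20 nM CYP3A4 in 200 mM KPO4, with 60 min NADPH-driven reaction at room temperature after 10 min compound exposure. Ketoconazole (57 uM) defined 100% inhibition.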
For experiment [8], the target named is Cytochrome P450 2D6 (Homo sapiens) (UniProt P10635). Description: qHTS Assay for Inhibitors and Substrates of Cytochrome P450 2D6 (AID 891). Note: nearly all actives have a fitted effect of over 60% in size. Note: potency is the fitted concentration of half-maximal effect. In a few lines: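 Luminescent read-out of luciferin formed by 5 nM human CYP2D6 demethylating 30 uM Luciferin-ME EGE (Km level) over 60 min at room temperature after NADPH regeneration addition. Data normalized to full inhibition by 1.43 uM quinidine.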

For experiment [9], the target named is Muscarinic acetylcholine receptor M1 (Rattus norvegicus) (UniProt P08482). Description: qHTS Assay for Antagonists of Acetylcholine Muscarinic M1 Receptor: Kinetic Measurement of Intracellular Calcium Response (AID 943).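 For activity change, negative = inhibition: Fluo-4 calcium signal as peak divided by basal fluorescence over 4 min.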 Note: nearly all actives have a fitted effect of over 75% in size. Note: potency is the fitted concentration of half-maximal effect. In a few lines:
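Read-out: peak over basal Fluo-4 fluorescence, kinetic at 1 Hz for 4 min after EC80 carbachol (100 nM final). Rat M1-CHO cells, dye loaded 1 h at 37C, compound added 10 min before agonist.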

Experiment [10] addresses Pyruvate kinase (Leishmania mexicana) (UniProt Q27686). Nature of the experiment: qHTS Validation Assay for Inhibitors of Leishmania Mexicana Pyruvate Kinase (AID 945).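 Note: 0% = DMSO only neutral control wells.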 In a few lines:
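Purified LmPYK (E451W mutant, 0.2 nM) was incubated 1 h at room temperature with 0.5 mM PEP and 0.1 mM ADP in 50 mM imidazole pH 7.2, 50 mM KCl, 7 mM MgCl2; ATP formed was read by PKLight luminescence, normalized to DMSO wells.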

In experiment [11] the target is Pyruvate kinase PKM (Homo sapiens) (UniProt P14618). Nature of the experiment: qHTS Assay for Activators of Human Muscle Pyruvate Kinase (AID 954; active = well fitted curve in the direction sought with a large enough effect, not every such curve was filed as active;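 note: 0% = uninhibited enzyme and -100% = no enzyme or full thiadiazolimine inhibition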). Put shortly:
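ATP production by PKM2 detected via luciferase luminescence after 1 h room-temperature reaction (0.1 nM enzyme, PEP at Km 0.5 mM, ADP 0.1 mM, pH 7.2 imidazole buffer). Inhibition scaled to no-enzyme control; activation referenced to 0.3 nM enzyme wells.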

Experiment [12] addresses Alpha-galactosidase A (Homo sapiens) (UniProt P06280). Description: Counterscreen for Glucocerebrosidase Inhibitors: qHTS Assay for Human alpha-Galactosidase at pH 4.5 (AID 992). Note: 0% is about no effect. In a few lines:
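Fluorogenic 1536-well qHTS at pH 4.5 (citrate, Tween-20): 2 nM enzyme, 80 uM 4-MU-alpha-galactoside, 20 min room temperature, NaOH/glycine stop. Titration 0.7 nM to 77 uM, data normalized to no-enzyme and full-activity controls, Hill-fitted AC50.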
A general note: The purpose of a counterscreen is to sort out artefacts and off-target activity.

Experiment [13] deals with alpha-glucosidase (Oryza sativa, rice) (UniProt Q653V4). Description: Counterscreen for Glucocerebrosidase Inhibitors: qHTS Assay for Rice alpha-Glucosidase at pH 5.0 (AID 997).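 Note: 0% = full activity with enzyme and -100% = basal without enzyme.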 In a few lines: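 Endpoint fluorogenic assay at pH 5.0: compounds (0.7 nM to 77 uM) titrated against 4 nM rice enzyme and 400 uM 4-MU-alpha-glucoside for 20 min at room temperature; NaOH/glycine stop, read ex 365/em 440 nm, Hill-fitted AC50.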

The nature of experiment [14]: NFAT Signaling Pathway (AID 444; active = well fitted curve in either direction with a large enough effect, not every such curve was filed as active;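 note: carbachol stimulus at about its EC50 of 1 µM final; % is set by controls: 0 for no effect and ±100 for the full control effect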). The following applies: Jurkat NFAT-bla M1, carbachol, beta-lactamase ratio, 5 h; at 17.2 µM (top of the series) unless noted. Put shortly: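 Jurkat cells carrying an NFAT-driven β-lactamase reporter and co-transfected muscarinic M1 receptor were treated with compound plus carbachol (1 uM final, an EC50 level) for 5 h at 37 °C. CCF4 loading followed for 1 h at RT; 460/530 nm ratio gave %activity.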

Experiment [15] concerns the target Glucocorticoid receptor (Homo sapiens) (UniProt P04150). Description: GR-EFC Redistribution (AID 451; calls by dose curve; note: potency is the fitted concentration of half-maximal effect). The following applies: CHO-K1 GR-EFC translocation, beta-gal luminescence, 2 h. Put shortly:
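CHO-K1 cells stably expressing nuclear-localized β-gal enzyme acceptor and GR fused C-terminally to the enzyme donor fragment; ligand-driven nuclear translocation restores β-gal by complementation. Compounds titrated up to 46 uM final, 2 h at 37 °C; luminescence read.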

In experiment [16] the target is Mitogen-activated protein kinase 10 (Mus musculus) (UniProt Q61831). Description: JNK3 AlphaScreen Assay (AID 530; active = well fitted curve in either direction with a large enough effect, not every such curve was filed as active;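 note: kinase came from lysate of stimulated human HepG2 cells; signal reports phosphorylation of biotinylated GST-cJun 1-79 at Ser73 with 10 µM ATP; % is set by controls: 0 for no effect and ±100 for the full control effect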). In a few lines:
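Biotinylated GST-cJun(1-79) served as substrate for JNK3 in HepG2 lysates stimulated with IL-1beta and TNF-alpha. ATP was 10 uM final, pH 7.6. Ser73 phosphorylation was quantified by AlphaScreen (680 nm excitation).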
(In general: In Alpha technology, singlet oxygen from a donor bead excites a nearby acceptor bead.)

Experiment [17] can be described thus: qHTS Assay for Identification of Small Molecule Agonists for Thrombopoietin (TPO) Signaling Pathway (AID 917). Note: % is set by controls: 0 for no effect and ±100 for the full control effect. Put shortly: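 Cell-based luciferase reporter screen. Mouse Ba/F3 line stably expressing human TPO receptor; IL-3 removed overnight before plating. Co-treatment with compound and EC50 TPO (26 pM), 24 hrs at 37 C, then luminescence.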
The target in experiment [18] is 3',5'-cyclic-AMP phosphodiesterase 4B (Homo sapiens) (UniProt Q07343). Nature of the experiment: qHTS Assay for Inhibitors of PDE-IV (AID 607; active = well fitted activation curve with a large enough effect in the main read-out, with a control signal flat, not every such curve was filed as active; note: % of control where 0% means no effect). In a few lines:
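Cell-based read-out of cAMP via a modified cyclic nucleotide-gated channel and membrane potential dye (535/590 nm) in HEK293 cells expressing PDE4 endogenously. Compounds tested up to 22.9 uM final; 100 uM RO 20-1724 reference.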

In experiment [19] the target is Cytochrome P450 2C9 (Homo sapiens) (UniProt P11712). Nature of the experiment: qHTS Assay for Inhibitors and Substrates of Cytochrome P450 2C9 (AID 883). Note: % is set by controls: 0 for no effect and ±100 for the full control effect; nearly all actives have a fitted effect of over 60% in size. Put shortly: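 Human CYP2C9 (10nM) hydroxylated Luciferin-H (100uM, at its KM) to luciferin in 25mM KPO4. Compound was preincubated 10 min at 37C, then NADPH regeneration started a 60 min reaction at 37C. Luminescence was read after detection reagent, normalized to 57uM sulphaphenazole.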

Experiment [20] deals with Cytochrome P450 2C19 (Homo sapiens) (UniProt P33261). Nature of the experiment: qHTS Assay for Inhibitors and Substrates of Cytochrome P450 2C19 (AID 899). Note: % is set by controls: 0 for no effect and ±100 for the full control effect; nearly all actives have a fitted effect of over 60% in size. Put shortly:
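Human CYP2C19 (5nM) with Luciferin-H EGE at 10uM (its KM) in 50mM KPO4 was preincubated with compound for 10 min at 37C. NADPH regeneration started a 60 min 37C reaction. Luciferin was read by luminescence, normalized to 57uM ketoconazole.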

Structures are written as SMILES. Values without a mark were called inactive. Results filed as inconclusive are left out. Calls of active or inactive are those of the source. Unless noted, calls come from the whole dose curve; as a rule, active = well fitted curve in the direction sought with a large enough effect; inconclusive = small, poorly fitted or top-dose-only effect, or another doubt; inactive = no such curve, though single readings can be large; an effect the other way counts as inactive or inconclusive. Bounds are passed on as bounds.

Cytochrome P450 3A4 (Homo sapiens), sequence (P08684 whole entry, looked up): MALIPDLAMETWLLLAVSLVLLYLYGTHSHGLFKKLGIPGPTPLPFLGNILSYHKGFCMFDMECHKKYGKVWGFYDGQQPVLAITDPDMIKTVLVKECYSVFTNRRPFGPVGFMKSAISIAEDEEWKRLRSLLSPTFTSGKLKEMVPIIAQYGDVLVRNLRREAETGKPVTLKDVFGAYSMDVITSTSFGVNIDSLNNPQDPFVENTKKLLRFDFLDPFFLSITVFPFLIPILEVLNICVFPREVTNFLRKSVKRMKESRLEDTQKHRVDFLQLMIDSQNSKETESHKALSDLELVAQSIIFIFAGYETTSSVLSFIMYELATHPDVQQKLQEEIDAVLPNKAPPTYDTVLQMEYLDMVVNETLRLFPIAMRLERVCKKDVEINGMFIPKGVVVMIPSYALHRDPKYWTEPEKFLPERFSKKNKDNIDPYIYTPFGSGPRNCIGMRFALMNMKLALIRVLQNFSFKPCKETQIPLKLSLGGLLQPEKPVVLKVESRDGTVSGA
Glucocorticoid receptor (Homo sapiens), sequence (P04150 whole entry, looked up, the tested form may be a part): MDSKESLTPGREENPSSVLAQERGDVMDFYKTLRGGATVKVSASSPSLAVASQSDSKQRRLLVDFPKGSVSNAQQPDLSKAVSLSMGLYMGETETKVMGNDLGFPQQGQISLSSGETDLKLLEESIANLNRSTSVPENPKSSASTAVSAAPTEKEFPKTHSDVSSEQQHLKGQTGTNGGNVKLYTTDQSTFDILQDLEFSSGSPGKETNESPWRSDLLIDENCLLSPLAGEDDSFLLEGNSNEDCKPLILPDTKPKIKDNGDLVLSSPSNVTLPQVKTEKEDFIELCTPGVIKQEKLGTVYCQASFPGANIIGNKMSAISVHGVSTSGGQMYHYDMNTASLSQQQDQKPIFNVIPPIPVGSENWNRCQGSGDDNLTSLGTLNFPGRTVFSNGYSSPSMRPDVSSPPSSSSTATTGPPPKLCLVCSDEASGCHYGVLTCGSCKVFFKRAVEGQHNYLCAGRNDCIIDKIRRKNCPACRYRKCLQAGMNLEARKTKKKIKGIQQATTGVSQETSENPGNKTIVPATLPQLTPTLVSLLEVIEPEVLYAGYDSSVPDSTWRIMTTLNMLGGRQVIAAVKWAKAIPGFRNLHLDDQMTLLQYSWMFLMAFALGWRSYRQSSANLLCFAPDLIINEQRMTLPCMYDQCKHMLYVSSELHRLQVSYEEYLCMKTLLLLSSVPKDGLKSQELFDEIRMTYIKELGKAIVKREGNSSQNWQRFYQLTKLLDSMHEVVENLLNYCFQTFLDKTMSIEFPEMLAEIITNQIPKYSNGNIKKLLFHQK
Cytochrome P450 2D6 (Homo sapiens), sequence (P10635 whole entry, looked up): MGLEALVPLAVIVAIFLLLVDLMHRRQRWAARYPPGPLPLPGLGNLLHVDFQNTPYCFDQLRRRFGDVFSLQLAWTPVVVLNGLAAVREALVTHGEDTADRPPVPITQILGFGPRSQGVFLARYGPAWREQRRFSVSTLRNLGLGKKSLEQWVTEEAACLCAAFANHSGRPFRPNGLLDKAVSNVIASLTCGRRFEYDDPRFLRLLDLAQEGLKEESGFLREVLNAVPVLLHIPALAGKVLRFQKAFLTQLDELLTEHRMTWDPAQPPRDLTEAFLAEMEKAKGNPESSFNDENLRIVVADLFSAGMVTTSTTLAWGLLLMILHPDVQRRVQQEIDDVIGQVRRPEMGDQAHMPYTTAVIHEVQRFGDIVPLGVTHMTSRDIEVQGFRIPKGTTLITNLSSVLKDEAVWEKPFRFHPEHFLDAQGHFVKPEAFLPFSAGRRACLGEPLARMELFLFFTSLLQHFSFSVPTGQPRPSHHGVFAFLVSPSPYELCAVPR
Cytochrome P450 1A2 (Homo sapiens), sequence (P05177 whole entry, looked up): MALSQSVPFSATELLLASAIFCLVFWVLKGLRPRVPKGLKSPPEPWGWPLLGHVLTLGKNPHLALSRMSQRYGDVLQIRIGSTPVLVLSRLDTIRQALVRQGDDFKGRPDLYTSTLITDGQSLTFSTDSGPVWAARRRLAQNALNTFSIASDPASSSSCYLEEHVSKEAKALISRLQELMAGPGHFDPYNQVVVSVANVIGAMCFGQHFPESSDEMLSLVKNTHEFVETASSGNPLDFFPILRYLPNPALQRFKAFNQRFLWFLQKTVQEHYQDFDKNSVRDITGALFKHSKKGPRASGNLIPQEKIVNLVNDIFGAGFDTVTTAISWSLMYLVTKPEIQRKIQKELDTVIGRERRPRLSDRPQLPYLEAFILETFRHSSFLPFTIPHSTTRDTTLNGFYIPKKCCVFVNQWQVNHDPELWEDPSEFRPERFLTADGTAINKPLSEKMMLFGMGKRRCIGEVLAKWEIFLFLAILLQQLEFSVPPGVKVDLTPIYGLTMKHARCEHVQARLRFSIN
Cytochrome P450 2C9 (Homo sapiens), sequence (P11712 whole entry, looked up): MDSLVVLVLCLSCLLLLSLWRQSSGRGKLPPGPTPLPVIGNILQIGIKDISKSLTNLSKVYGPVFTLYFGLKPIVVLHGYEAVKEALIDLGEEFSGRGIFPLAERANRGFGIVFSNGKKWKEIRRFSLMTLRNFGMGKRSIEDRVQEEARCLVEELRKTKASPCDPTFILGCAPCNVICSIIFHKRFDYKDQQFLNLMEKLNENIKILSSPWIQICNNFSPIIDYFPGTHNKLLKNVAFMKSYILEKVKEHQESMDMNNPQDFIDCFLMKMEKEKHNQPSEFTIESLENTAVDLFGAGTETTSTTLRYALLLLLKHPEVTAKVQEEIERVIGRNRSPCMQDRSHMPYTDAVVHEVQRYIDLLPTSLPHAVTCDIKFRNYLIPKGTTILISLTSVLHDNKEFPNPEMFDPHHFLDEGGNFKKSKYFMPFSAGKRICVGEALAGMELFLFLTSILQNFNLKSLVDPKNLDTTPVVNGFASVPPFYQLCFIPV
Pyruvate kinase (Leishmania mexicana), sequence (Q27686 2-499 E452W): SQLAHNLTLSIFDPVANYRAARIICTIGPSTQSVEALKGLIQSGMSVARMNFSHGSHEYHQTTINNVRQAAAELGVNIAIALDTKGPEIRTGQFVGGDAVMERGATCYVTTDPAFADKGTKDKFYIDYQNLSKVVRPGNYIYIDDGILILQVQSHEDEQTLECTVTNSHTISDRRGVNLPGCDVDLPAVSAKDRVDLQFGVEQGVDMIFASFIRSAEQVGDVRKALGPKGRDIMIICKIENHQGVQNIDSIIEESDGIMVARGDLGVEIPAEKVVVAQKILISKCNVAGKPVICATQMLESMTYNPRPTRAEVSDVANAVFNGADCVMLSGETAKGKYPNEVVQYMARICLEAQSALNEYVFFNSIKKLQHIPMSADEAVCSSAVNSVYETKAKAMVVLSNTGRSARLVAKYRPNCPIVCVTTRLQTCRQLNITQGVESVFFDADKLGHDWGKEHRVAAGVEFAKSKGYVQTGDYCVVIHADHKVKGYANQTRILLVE
Pyruvate kinase PKM (Homo sapiens), sequence (P14618 whole entry, looked up): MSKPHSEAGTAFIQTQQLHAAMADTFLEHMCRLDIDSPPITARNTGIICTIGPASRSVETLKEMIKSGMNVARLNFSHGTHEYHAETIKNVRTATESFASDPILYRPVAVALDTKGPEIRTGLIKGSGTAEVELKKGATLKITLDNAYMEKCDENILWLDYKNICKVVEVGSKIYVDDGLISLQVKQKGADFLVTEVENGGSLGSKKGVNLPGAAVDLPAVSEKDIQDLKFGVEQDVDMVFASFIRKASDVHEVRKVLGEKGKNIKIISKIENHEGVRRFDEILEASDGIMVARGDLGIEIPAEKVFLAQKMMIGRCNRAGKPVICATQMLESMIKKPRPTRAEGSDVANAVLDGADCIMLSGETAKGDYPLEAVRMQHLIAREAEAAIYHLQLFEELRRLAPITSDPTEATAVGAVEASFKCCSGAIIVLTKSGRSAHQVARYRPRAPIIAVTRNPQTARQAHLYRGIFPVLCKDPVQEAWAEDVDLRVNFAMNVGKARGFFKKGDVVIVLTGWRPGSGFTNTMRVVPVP
Muscarinic acetylcholine receptor M1 (Rattus norvegicus), sequence (P08482 whole entry, looked up): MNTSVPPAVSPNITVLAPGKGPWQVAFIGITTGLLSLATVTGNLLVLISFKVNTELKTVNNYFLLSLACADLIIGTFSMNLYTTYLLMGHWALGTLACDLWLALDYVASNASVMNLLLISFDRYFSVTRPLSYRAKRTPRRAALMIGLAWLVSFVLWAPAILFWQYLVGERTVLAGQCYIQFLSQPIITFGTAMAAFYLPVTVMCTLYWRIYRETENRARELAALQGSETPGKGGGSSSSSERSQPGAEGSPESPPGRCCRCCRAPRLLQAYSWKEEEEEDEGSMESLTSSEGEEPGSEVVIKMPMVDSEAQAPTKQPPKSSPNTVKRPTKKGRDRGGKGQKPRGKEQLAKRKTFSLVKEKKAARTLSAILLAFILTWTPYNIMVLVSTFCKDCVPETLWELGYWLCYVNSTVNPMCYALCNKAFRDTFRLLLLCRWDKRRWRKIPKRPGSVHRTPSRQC
Alpha-galactosidase A (Homo sapiens), sequence (P06280 whole entry, looked up): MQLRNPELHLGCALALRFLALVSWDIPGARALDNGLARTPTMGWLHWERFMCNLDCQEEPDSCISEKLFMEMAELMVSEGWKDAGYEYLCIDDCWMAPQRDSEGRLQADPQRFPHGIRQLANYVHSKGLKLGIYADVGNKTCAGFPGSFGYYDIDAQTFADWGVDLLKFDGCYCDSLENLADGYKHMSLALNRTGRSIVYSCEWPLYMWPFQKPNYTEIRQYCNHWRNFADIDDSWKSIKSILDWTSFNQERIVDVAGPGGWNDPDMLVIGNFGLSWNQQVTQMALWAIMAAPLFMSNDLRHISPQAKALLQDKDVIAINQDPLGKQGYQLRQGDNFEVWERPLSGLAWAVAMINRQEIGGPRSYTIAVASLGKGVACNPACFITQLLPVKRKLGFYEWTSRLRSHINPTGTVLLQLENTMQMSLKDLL

As to `CCCN(CCc1ccccc1)[C@H]1CCc2c(O)cccc2C1`, the activity change, negative = inhibition in [1] was 9.86% [at 38 µM]. Further, the Potency in [2] was 12.6 µM (active); in [4] it was over 46 µM; in experiment [7], 12.6 µM (active); in experiment [8] it was 0.501 µM (active); in experiment [9] it was 0.501 µM (active). Besides, the activity, negative = inhibition in experiment [3] was -8.8% [at 38 µM]. For the same molecule, the molecule was called inactive in [5], in experiment [11], in [12] and in experiment [13]. In addition, the Potency entry in [6] and in experiment [10] was “inactive” throughout.
On to `COc1cc(N2CCCC2)c(OC)cc1/C=c1/sc2nc3ccccc3n2c1=O`, for which the activity change, negative = inhibition in experiment [1] was -3.35%; in experiment [14] it was -23%. In [3], the activity, negative = inhibition is -0.381%.
As to `O=C1[C@@H]2C=CC=CC2=NC(=S)N1CCN1CCC(=C(c2ccc(F)cc2)c2ccc(F)cc2)CC1`, the activity change, negative = inhibition in experiment [1] was 26.4% [at 38 µM]. For the same molecule, the Potency result in [2], in [16], in [7], in experiment [17], in [9] and in experiment [10] was “inactive” each time. Also, in [3], the activity, negative = inhibition is 6.96% [at 38 µM]. Further, the Potency in experiment [4] and in [15] was over 46 µM each time. The call in [11], in [12] and in experiment [13] was inactive.
With `OC[C@@H]1O[C@@H](n2cnc3c(NCCc4ccccc4)ncnc32)[C@@H](O)[C@H]1O`, the activity change, negative = inhibition in experiment [1] is -4.22% [at 38 µM]. Also, the Potency entry in experiment [2], in [16], in experiment [18], in experiment [19], in [8] and in experiment [20] was “inactive” in each case. The activity, negative = inhibition in [3] is 0.109% [at 38 µM]. The Potency in [4] and in experiment [15] was over 46 µM throughout.
As to `CC1(NC[C@@H](O)COc2cccc3[nH]ccc23)CCC(C(C)(C)NC(=O)CBr)CC1` (stereo partly drawn), the activity change, negative = inhibition in experiment [1] was 7.03% [at 38 µM]. The Potency entry in experiment [2], in experiment [18], in experiment [19] and in [20] was “inactive” each time. For the same molecule, the activity, negative = inhibition in [3] was 18.1% [at 38 µM]. Besides, the Potency in experiment [4] is over 46 µM; in experiment [15] it was over 46 µM; in [8], 1.26 µM (active).

For the origin of these results see PubChem BioAssay (NCATS).
